From PubChem BioAssay (NCATS)
Results filed as inconclusive are left out. A call without a number means that no potency is given here. The source made the active and inactive calls. Calls come from the whole dose curve; as a rule, active = well fitted activation curve with a large enough effect in the main read-out, with a control signal flat (not every such curve was filed as active); inconclusive = small, poorly fitted or top-dose-only effect, or effect the other way, or a change in a side signal; inactive = flat fitted curve, though single readings scatter.
Potency is the fitted concentration of half-maximal effect.

These compounds were tested against 3',5'-cyclic-AMP phosphodiesterase 4B (Homo sapiens) (UniProt Q07343) (assay: qHTS Assay for Inhibitors of PDE-IV (AID 607)). Conditions: HEK293 ACTOne CNG channel cells, membrane potential fluorescence; series mostly up to 22.9 µM.
Sequence of 3',5'-cyclic-AMP phosphodiesterase 4B (Homo sapiens) (Q07343 whole entry, looked up): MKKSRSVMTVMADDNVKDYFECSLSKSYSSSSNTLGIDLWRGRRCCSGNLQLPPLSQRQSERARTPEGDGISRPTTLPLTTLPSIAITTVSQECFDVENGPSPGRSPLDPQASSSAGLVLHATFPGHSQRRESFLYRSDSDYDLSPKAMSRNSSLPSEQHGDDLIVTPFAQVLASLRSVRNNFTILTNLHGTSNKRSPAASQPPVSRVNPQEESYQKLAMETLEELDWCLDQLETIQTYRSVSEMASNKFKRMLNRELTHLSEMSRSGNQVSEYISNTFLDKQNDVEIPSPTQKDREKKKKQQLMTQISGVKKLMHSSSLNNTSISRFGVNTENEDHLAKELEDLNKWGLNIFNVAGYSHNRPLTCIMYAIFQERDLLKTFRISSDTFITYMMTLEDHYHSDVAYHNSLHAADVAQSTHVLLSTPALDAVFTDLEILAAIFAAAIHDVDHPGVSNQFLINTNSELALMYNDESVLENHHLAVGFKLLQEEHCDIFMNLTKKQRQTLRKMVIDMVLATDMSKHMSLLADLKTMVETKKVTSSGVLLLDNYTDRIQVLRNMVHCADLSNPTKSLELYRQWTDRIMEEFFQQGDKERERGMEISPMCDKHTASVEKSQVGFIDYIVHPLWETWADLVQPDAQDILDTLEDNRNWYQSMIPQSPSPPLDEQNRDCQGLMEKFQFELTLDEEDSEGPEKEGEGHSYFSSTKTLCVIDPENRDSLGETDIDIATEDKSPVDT
Procedure, shortened: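 The readout is membrane depolarisation from a cAMP-sensing CNG channel, detected with a potential dye at ex 535/em 590. Cells were HEK293-derived (endogenous PDE-IV) at 1000 cells/well, titrated up to 22.9 uM final.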
In the case of `Cc1nc2cnc(Oc3cccc(Cl)c3)nc2n(C2CC2)c1=O`, the Potency is reported as “inactive”. In the case of `CNc1ncncc1-c1ccccc1C(F)(F)F`, the Potency is reported as “inactive”. With `CC(=O)NCCNc1nc(-c2ccc(C(=O)N(C)C)cc2)nc2ccccc12` the Potency was “inactive”. For `COc1ccc(CNc2ccnc(-c3ccc(C(=O)N(C)C)cc3)n2)c(OC)c1`, the Potency was “inactive”. `Clc1ccccc1-c1cc(NCCN2CCOCC2)ncn1` was tested, and the Potency was “inactive”. In the case of `COc1ccc(CNc2cc(-c3cccnc3)ncn2)c(OC)c1`, the Potency is reported as “inactive”. With `CCNc1ncc2nc(-c3ccc(OC)cc3)c(=O)n(CCC#N)c2n1` the Potency was “inactive”. In the case of `FC(F)(F)c1ccccc1-c1cncnc1NCc1cccnc1`, the Potency is reported as “inactive”. `COc1ncc2nc(-c3cn(C)c4ccccc34)c(=O)n(C)c2n1` was tested, and the Potency was “inactive”. With `CN(C)C(=O)c1ccc(-c2cncnc2NCc2ccccc2)cc1` the Potency was “inactive”. In the case of `Cc1nc2cnc(N(C)C)nc2n(-c2ccccc2)c1=O`, the Potency is reported as “inactive”. With `COc1ccccc1CNc1ncncc1-c1ccc(C(=O)N(C)C)cc1` the Potency was “inactive”. With `COc1ccc(CNc2ncncc2-c2ccccc2C(F)(F)F)c(OC)c1` the Potency was “inactive”. For `COCCn1c(=O)c(-c2cccc(C#N)c2)nc2cnc(N3CCOCC3)nc21`, the Potency was “inactive”. For `CNc1ncncc1-c1ccccc1C`, the Potency was “inactive”. With `COCCn1c(=O)c(-c2cccc(C#N)c2)nc2cnc(Oc3ccc(OC)cc3)nc21` the Potency was “inactive”. `CN(C)C(=O)c1ccc(-c2nccc(N(C)Cc3ccco3)n2)cc1` was tested, and the Potency was “inactive”. With `COc1c(O)cc2oc3cc(O)c(CC=C(C)C)c(O)c3c(=O)c2c1CC=C(C)C` the Potency was “inactive”. With `CS(=O)(=O)Nc1cccc(-c2cc(NCc3cccs3)ncn2)c1` the Potency was “inactive”. With `COc1ccc(-c2nc3cnc(OC)nc3n(C)c2=O)cc1` the Potency was “inactive”. For `c1ccc(CNc2ncncc2-c2cccnc2)cc1`, the Potency was “inactive”. With `Cn1c(=O)c(-c2ccc(Cl)cc2)nc2cnc(OCc3ccccc3)nc21` the Potency was “inactive”. With `COc1cccc(Cn2c(=O)c(-c3ccc(Cl)cc3)nc3cnc(N4CCN(C)CC4)nc32)c1` the Potency was “inactive”. `COc1cccc(Cn2c(=O)c(CCc3ccccc3)nc3cncnc32)c1` was tested, and the Potency was “inactive”. For `COc1ncc2ncc(=O)n(C3CC3)c2n1`, the Potency was 1.58 µM (active). In the case of `Cc1cnc(CNc2cc(-c3ccccc3C(F)(F)F)ncn2)cn1`, the Potency is reported as “inactive”. `CN(C)C(=O)c1ccc(-c2cncnc2NCc2cccnc2)cc1` was tested, and the Potency was “inactive”. `COc1ncc2nc(-c3ccc(F)cc3)c(=O)n(CCc3ccccc3)c2n1` was tested, and the Potency was “inactive”. For `N#Cc1cccc(-c2nccc(-n3ccnc3)n2)c1`, the Potency was “inactive”. `O=c1c(-c2ccccc2)nc2cnc(Oc3cccc(Cl)c3)nc2n1C1CC1` was tested, and the Potency was “inactive”. For `CNc1nc(-c2cccnc2)nc2ccccc12`, the Potency was “inactive”. With `Cn1cc(-c2nc3cnc(Oc4ccccc4)nc3n(Cc3cccs3)c2=O)c2ccccc21` the Potency was “inactive”.
